This passage reports Potency results from PubChem BioAssay AID588397 (National Center for Advancing Translational Sciences (NCATS), 2011).

Molecules are shown by their SMILES. In all, about 1,300 compounds went through this assay and about 1,000 (77%) were called active. Inconclusive results (about 7%) are left out. Calls come from the whole dose curve; as a rule, active = well fitted inhibition curve with a large enough effect; inconclusive = small, poorly fitted or top-dose-only effect; inactive = no such curve, though single readings can be large or run the other way. So high a share suggests a set chosen from earlier hits. Some of the results follow.
Potency is the fitted concentration of half-maximal effect.

The test can be described thus: qHTS of small molecules that selectively kill Giardia lamblia: Hit Validation.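 Note: viability measured as ATP content by luminescence so killing lowers signal; trophozoites exposed to compounds for 48 h anaerobically at 37 °C; nearly all actives have a fitted effect of over 65% in size.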 To be noted: Giardia lamblia trophozoite viability, dose-response; series mostly up to 38.3 µM. The method in brief:
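Trophozoites 100 cells/well + cpd; 48 hrs, 37 deg C, anaerobic. ATPLite 1-Step added, 15-30 min RT, luminescence read (ATP-based viability).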
Background: In qHTS, concentration-response curves come from the screen itself.
For the compound `C#CCOCCOCCOCCNc1nc(N2CCN(C(=O)[C@H](CCC(=O)O)n3cc([C@@H](N)CC(N)=O)nn3)CC2)nc(N2CCN(C(=O)[C@H](CCC(=O)O)n3cc([C@@H](N)CC(N)=O)nn3)CC2)n1`, the Potency entry was “inactive”.
As for `CCCCCN=Cc1c(C)[nH]n(-c2nc3ccccc3s2)c1=O`, the figure is 3260 nM (active); as for `Cc1ccc(-c2ccc(/C=N/N3C(=O)C4C5C=CC(CC5)C4C3=O)o2)c([N+](=O)[O-])c1` (stereo not drawn), “inactive”; as for `Cc1csc(NC(=O)CSc2nc3[nH]c(=O)cc(O)c3s2)n1`, 1030 nM (active).
On to `Cc1ccc([N+](=O)[O-])cc1NC(=O)C1CCN(S(C)(=O)=O)CC1`, for which the Potency entry was “inactive”.
As for `COc1ccc(-c2ccc([C@H]3[C@@H]4C=CCC[C@@]4(C)C(=O)N3Cc3ccccc3)c(F)c2)cc1OC`, the entry is “inactive”; as for `[O-][n+]1c2ccccc2c2n1CCN=C2c1ccc(Cl)cc1`, 290 nM (active); as for `Cc1cc(C(=O)N/N=C/c2ccc([N+](=O)[O-])s2)c2ccccc2n1`, 2900 nM (active).
Under `CC(=O)Oc1ccc2c(=O)c(Oc3ccccc3[N+](=O)[O-])coc2c1` stands 3260 nM (active); under `O=c1c([N+](=O)[O-])cccn1Cc1ccc(F)cc1Cl`, 2310 nM (active).
As for `CCOC(=O)C1=C(C)NC2=C(C(=O)c3ccccc32)C1c1ccc([N+](=O)[O-])o1` (stereo not drawn), the figure is 729 nM (active).
Take `O=[N+]([O-])c1cccc(/C=C/c2nc[nH]c2[N+](=O)[O-])c1`: the Potency was 2050 nM (active).
As for `O=C(Nc1ccc(C(=O)O)cc1)/C(=C\C=C\c1ccccc1)NC(=O)c1ccccc1Cl`, the figure is 6500 nM (active).
For the compound `CC/C=C1/N=C2C(=O)N(C)C(=O)N=C2N(C)N1`, the Potency was 130 nM (active).
As for `Cn1nc(N)c2c(-c3ccccc3)c(C#N)c(N)nc21`, the figure is 4600 nM (active); as for `O=C(/C=C/c1ccc(O)c([N+](=O)[O-])c1)c1ccc2ccccc2c1`, 2050 nM (active); as for `NC(=O)C1CCN(c2ncccc2[N+](=O)[O-])CC1`, 1160 nM (active).
Under `COc1ccc(C(=O)CC(SCC(NC(C)=O)C(=O)O)c2ccc(Cl)cc2)cc1OC` (stereo not drawn) stands 13000 nM (active); under `O=C(CN1C(=O)c2ccccc2S1(=O)=O)c1ccc2c(c1)OCCCO2`, 1030 nM (active); under `COC(=O)N/N=C/c1ccc([N+](=O)[O-])s1`, 4100 nM (active).
As for `O=[N+]([O-])c1cccc(COc2ccccc2CN2CCCC2)c1`, the entry is “inactive”; as for `Nc1ccc(-c2cnc(-c3ccc(N)cc3)nc2)cc1`, 4100 nM (active); as for `CCCCOc1ccc(C(=O)NCC(=O)NCCCn2nc(C)cc2C)cc1`, “inactive”.
Regarding `O=[N+]([O-])c1[nH]cnc1/C=C/c1ccccc1`, the Potency was 1830 nM (active).
As for `O=C(CSc1ccsc1[N+](=O)[O-])NC1CCCC1`, the figure is 1030 nM (active); as for `O=C(NC1CCCC(C(F)(F)F)C1)c1ccc([N+](=O)[O-])o1` (stereo not drawn), 1450 nM (active); as for `Cc1nc2cc(-c3ccc(Cl)cc3)nn2c(NCCN(C)C)c1C`, 918 nM (active).
For `C/C(=N/NC(=O)C(O)(c1ccccc1)c1ccccc1)c1ccc([N+](=O)[O-])o1`, the Potency was 365 nM (active).
With `Cc1[nH]n(S(=O)(=O)c2ccccc2)c(=O)c1N=Nc1cccc(Cl)c1`, the Potency was 4600 nM (active).
As for `O=c1c2ccccc2nc(/C=C/c2ccc([N+](=O)[O-])o2)n1CCCO`, the figure is 579 nM (active); as for `CC1(C(=O)N/N=C/c2ccc([N+](=O)[O-])o2)CC1(Br)Br` (stereo not drawn), 650 nM (active); as for `O=[N+]([O-])c1nn(-c2ccc3c(c2)OCCO3)n(O)c1=NC1CCN(Cc2ccccc2)CC1`, 460 nM (active).
Under `CC(=O)c1c(COC(=O)c2ccc(F)cc2)nc2ccccc2[n+]1[O-]` stands 6500 nM (active); under `O=[N+]([O-])c1ccc(CN2CCN(c3ccc(F)cc3)CC2)o1`, 1030 nM (active).
Under `N#CC1C=Cc2c(ccc3ccccc23)N1C(=O)c1ccccc1` (stereo not drawn) stands 1630 nM (active); under `CC(=O)c1c(C)oc2c1C(=O)c1ccccc1C2=O`, 4600 nM (active).
On to `CCS(=O)(=O)CCn1c([N+](=O)[O-])cnc1C`, for which the Potency is 918 nM (active).
For the compound `S=C(NCCc1ccccc1)N/N=C/c1cccs1`, the Potency is 23100 nM (active).
As for `Cc1ccc(N=c2c([N+](=O)[O-])nn(-c3ccccc3)n2O)c(C)c1`, the figure is 1030 nM (active); as for `Cc1cccc(NC(=O)c2ccc([N+](=O)[O-])o2)c1C`, 1830 nM (active); as for `Cc1cnc([N+](=O)[O-])n1CCOC(=O)NC(=O)c1ccc(F)cc1`, 1160 nM (active).
As for `COc1cc(-c2noc(C)c2C(=O)NCC[C@@H]2CCCN2C)cc(OC)c1OC`, the entry is “inactive”; as for `O=[n+]1c2c(n([O-])c3cc(Br)ccc31)CCC2`, 2310 nM (active).
On to `Cc1cnc([N+](=O)[O-])n1CCOC(=O)NC(=O)c1ccccc1`, for which the Potency was 918 nM (active).
Under `CCc1nc2cc([N+](=O)[O-])c([N+](=O)[O-])cc2[nH]1` stands 6500 nM (active); under `COc1ccc(NC(=O)C(c2ccc(Cl)cc2)C(C)C)cn1` (stereo not drawn), “inactive”; under `Cc1nc([N+](=O)[O-])cn1-c1nc2ccccn2c1[N+](=O)[O-]`, 1830 nM (active).
Under `Cc1c(N=Nc2ccc(N(C)C)cc2)c(=O)n(-c2ccccc2)n1C` stands 650 nM (active).
Under `CCN1C[C@@H]2[C@@H]3C(=O)N(C)C(=O)[C@@H]3[C@](C)(C1=O)N2C(=O)c1ccc(Cl)c(Cl)c1` stands “inactive”.
Turning to `CCn1nnc(NC(=O)c2ccc([N+](=O)[O-])o2)n1`, the Potency is 1450 nM (active).
Under `O=C1c2cc([N+](=O)[O-])cc3cc([N+](=O)[O-])cc(c23)C(=O)N1c1ccccn1` stands 1830 nM (active); under `COc1ccc(OC)c(CCNC(=O)CSc2ccsc2[N+](=O)[O-])c1`, 729 nM (active).
Take `O=C1c2ccc3c4c(ccc(c24)C(=O)N1CCCCO)C(=O)N(CCCCO)C3=O`: the Potency is 1830 nM (active).
Under `CN(C)CCCN(C(=O)c1cc2cc([N+](=O)[O-])ccc2s1)c1nc2cc3c(cc2s1)OCCO3` stands 1630 nM (active); under `Cc1c(Br)c([N+](=O)[O-])nn1C(C)C(=O)Nc1ccc2c(c1)OCO2` (stereo not drawn), 1160 nM (active); under `O=C(Cc1ccc([N+](=O)[O-])cc1)N/N=C/c1ccc([N+](=O)[O-])o1`, 1160 nM (active).
Consider `O=C(/C=C/c1ccc2c(c1)OCO2)Nc1cccnc1`, for which the Potency was 4600 nM (active).
As for `Cc1nn(CCCC(=O)Nc2c(F)cc(F)cc2Br)c(C)c1[N+](=O)[O-]`, the entry is “inactive”.
